# Compound activity deposited in PubChem BioAssay by National Center for Advancing Translational Sciences (NCATS).
# Only some compounds are listed: those with a hit (about 12% of all), similar ones and a draw of the others.
# L3MBTL1 block: inhibitors of human L3MBTL1. Potency, µM (doses to about 57.1 µM), inactives show at the top dose activity, negative = inhibition, hits mostly inhibitors. AlphaScreen L3MBTL1–H3K9me1 peptide binding. 230,000 compounds, 0.66% hits. Q9Y468. AID 485360; note: potency is the fitted concentration of half-maximal effect; % is set by controls: 0 for no effect and ±100 for the full control effect; nearly all actives have a fitted effect of over 60% in size
#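 Read-out is AlphaScreen signal from streptavidin donor and nickel chelate acceptor beads (10 ug/mL final each) bridging L3MBTL1 (50 nM) and biotinylated K9-monomethylated H3(1-15) peptide (75 nM), after 30 min compound exposure at room temperature.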
# HP1b chromo inh: HP1-beta chromodomain-methylated histone interaction inhibition; P83916; AlphaScreen HP1-beta / biotin-H3K9me3 peptide binding; Potency, µM (titrated, usually from 114 µM), without a hit: at the top dose activity change, negative = inhibition, actives largely listed as inhibitors; 390,000 compounds, 0.56% hits; AID 540317; note: potency is the fitted concentration of half-maximal effect; nearly all actives have a fitted effect of over 70% in size
#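 Compound inhibition of the preformed complex between 50 nM HP1-beta and 50 nM biotinylated H3K9me3 peptide was read by AlphaScreen. Buffer was PBS pH 7.4 with 0.01% Tween-20. Incubations ran 30 min at room temperature, with 10 ug/mL donor/acceptor beads.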
# JMJD2A Tudor inh: JMJD2A Tudor domain (human) inhibition | O75164 | AlphaScreen JMJD2A-Tudor / H3K4me3 peptide binding | Potency, µM (top dose mostly 114 µM), without a hit: at the highest dose activity change, negative = inhibition, hits mostly inhibitors | 390,000 compounds, 4.4% hits | AID 504339; note: potency is the fitted concentration of half-maximal effect; % is set by controls: 0 for no effect and ±100 for the full control effect; nearly all actives have a fitted effect of over 50% in size
# BAZ2B inh: BAZ2B (human) inhibition; AID 504333; AlphaScreen BAZ2B-H3K14Ac peptide displacement; Potency, µM (highest dose often 114 µM), inactives show top-dose activity change, negative = inhibition, usual class: inhibitors; Q9UIF8; 360,000 compounds, 4.4% hits; note: potency is the fitted concentration of half-maximal effect; % is set by controls: 0 for no effect and ±100 for the full control effect; nearly all actives have a fitted effect of over 60% in size
#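 AlphaScreen displacement: compounds (up to 110uM) incubated 30 min at room temperature with a preformed 50 nM BAZ2B/50 nM biotinylated H3K14Ac peptide complex in PBS pH 7.4 with Tween-20. Donor and acceptor beads at 10 ug/mL final added, 20 min light-protected before reading.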
# Sfp PPTase inh: inhibitors of Bacillus subtilis Sfp phosphopantetheinyl transferase; AID 1490; Biochemical Sfp PPTase activity, qHTS; Potency, µM, for inactives: largest response in the series, negative = inhibition, usual class: inhibitors; 310,000 compounds, 3.5% hits;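 note: the enzyme is Sfp with the accession as filed and its product quenches rhodamine fluorescence; potency is the fitted concentration of half-maximal effect; 0% = enzyme reaction without inhibitor and -100% = no enzyme wells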
#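 Buffer: 50 mM Hepes-Na pH 7.6, 10 mM MgCl2, 0.01% Nonidet P-40, 0.01% BSA. Enzyme 15 nM, pre-exposed to compound 15 min; substrates then added and fluorescence change tracked over 30 min.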
# G9a inh-1: blocks human histone lysine methyltransferase G9a. Q96KQ7. G9a H3K9 monomethylation, AlphaScreen, 2 h. Potency, µM (top dose mostly 102 µM), inactives show top-dose activity, negative = inhibition, actives largely listed as inhibitors. 350,000 compounds, 8.8% hits. AID 504332; note: potency is the fitted concentration of half-maximal effect; % is set by controls: 0 for no effect and ±100 for the full control effect; nearly all actives have a fitted effect of over 75% in size
#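 Compounds were preincubated with 20 nM G9a for 15 min, after which biotinylated H3K9 peptide (500 nM) and SAM (20 uM) started a 2 h room-temperature reaction. Monomethylated product was quantified by antibody-based AlphaScreen chemiluminescence.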
# JMJD2E inh: confirmation of inhibitors of human JMJD2E demethylase | shares compounds with JMJD2A Tudor inh | Recombinant JMJD2E, FDH-coupled NADH fluorescence (FDH is formaldehyde dehydrogenase) | Potency, µM (series often up to 56.8 µM), for inactives: top-dose activity change, negative = inhibition, actives largely listed as inhibitors | 140 compounds, 93% hits | AID 2677
# FDH inh: blocks Pseudomonas putida formaldehyde dehydrogenase, flagging JMJD2E artifacts; FDH enzyme assay, NADH fluorescence kinetic; shares compounds with JMJD2A Tudor inh; Potency, µM (series often up to 56.7 µM), without a hit: at the highest dose activity, negative = inhibition, hits mostly inhibitors; 140 compounds, 10% hits
# G9a inh-2: confirmation of human histone methyltransferase G9a inhibitors; shares compounds with JMJD2A Tudor inh; G9a H3K9 monomethylation, AlphaScreen, 2 h; Potency, µM, actives largely listed as inhibitors; 370 compounds, 89% hits; note: potency is the fitted concentration of half-maximal effect; nearly all actives have a fitted effect of over 65% in size
# RGS4 inh: confirmation of human RGS4 inhibitors. Potency, µM, hits mostly inhibitors. 25 compounds, 80% hits. shares compounds with JMJD2A Tudor inh. RGS4 GAP activity, Transcreener GDP fluorescence polarization. AID 602388
# Starred values were filed as active, the others as inactive; u = inconclusive; x = no result shown; [ ] = another dose, or the depositor's remark. Calls come from the whole dose curve; as a rule, active = well fitted curve in the direction sought with a large enough effect; inconclusive = small, poorly fitted or top-dose-only effect, or another doubt; inactive = no such curve, though single readings can be large; an effect the other way counts as inactive or inconclusive.
SMILES,L3MBTL1 block,HP1b chromo inh,JMJD2A Tudor inh,BAZ2B inh,Sfp PPTase inh,G9a inh-1,G9a inh-2,others
CCCCCn1c(=N)c(S(=O)(=O)c2ccccc2)cc2c(=O)n3cccc(C)c3nc21,x,31%,4%,5%,x,6%[59 µM],x,
CC(C)n1cnc2cc(NCc3ccco3)ccc21,-9%,3%,u,-33%[57.1 µM],-18%,u,14*,
CCOc1ccc(CNc2ccc3c(c2)nc(C)n3C)cc1,7%[11.4 µM],-10%,-35%,-9%,6%,1.6µM*,6.3*,
O=C1CCCc2cc(S(=O)(=O)N3CCCC(C(=O)Nc4ccc(F)c(Cl)c4)C3)ccc2N1 (configuration not stated),x,11%,-13%,3%[57.1 µM],x,-27%[59 µM],x,
O=C(Nc1cccc(Cl)c1)c1ccc2ncsc2c1,x,20%,0%,17%,3%,7%,x,
CN(C)c1ccc(CNC(=O)c2cccc(NC(=O)N3CCSc4ncccc43)c2)cc1,x,-15%,u,u,x,2.8µM*,18*,
CCc1ccc(NC(=O)C2CCCN(S(=O)(=O)c3c(C)noc3/C=C/N(C)C)C2)cc1 (configuration not stated),x,41%,-28%,-27%,x,-8%[59 µM],x,
CC(=O)OCC#CCSc1nnc(-c2cccc(Br)c2)o1,x,115%,64%,56%,x,52%[59 µM],x,
Cc1nc(NC(=O)CSc2ccccc2N)sc1C,x,1%,-18%,-39%,-21%,u,18*,
O=C(NC(=S)NCc1cccnc1)c1ccccc1,4%,-1%,-10%,3%,12%,4%[59 µM],x,
O=C(Nc1ccc(N2CCN(c3ccc(O)cc3)CC2)cc1)Oc1ccccc1,x,-4%,-27%,-30%,-19%,0.89µM*,0.2*,
CC(=O)c1ccc(S(=O)(=O)N2CCCC(N(C)CCc3ccccn3)C2)cc1 (configuration not stated),x,29%,12%,-20%,6%,u,u,
Cc1nc2ccc(N=NC3=C(O)CC(C)(C)CC3=O)cc2s1,-5%,-15%,u,u,-12%,u,x,
Cc1nc2ccc(CCO)cc2s1,14%,40%,-6%,1%,13%,1.1µM*,u,
Cc1cccc(-n2nc3c(c2NC(=O)c2ccco2)CS(=O)C3)c1C (configuration not stated),8%,37%,4%,-30%,16%,u,x,
CCOC(=O)c1nn(-c2ccc(OC)cc2)c(=O)c2c(N)scc12,-6%,-15%,u,50µM*,10µM*,1.1µM*,4*,
CC(=O)c1ccc(NC(=O)CSc2ccc(-c3cccs3)nn2)cc1,x,28%,u,-21%,x,2.8µM*,6.3*,
Clc1cccc(CSc2nnc(C3CCNCC3)o2)c1,x,23%,-12%,-11%,x,-38%[59 µM],x,
CCCn1cnc2cc(NCc3ccccc3OCC)ccc21,x,u,56µM*,40µM*,x,1.8µM*,2.6*,
OCCCCNc1cccc2ccccc12,x,-20%,u,u,-25%,u,5.6*,
CCc1ccccc1NC(=O)c1cc2sccc2n1C,x,0%,u,0%,-5%,u,x,
O=C(/C=C/c1ccccc1)Nc1ccc(N2CCCCC2)cc1,0%,-8%,-18%,-31%,15%,2.8µM*,2.2*,
CCCCC/C(C=O)=C/c1ccccc1,x,x,x,x,-1%,22%[59 µM],x,
Cc1cc(C)c2c(-n3cccc3)c(C(=O)NCCCN3CCCCC3C)sc2n1 (configuration not stated),x,32%,-20%,u,x,-40%[59 µM],x,
Cc1ccc(S(=O)(=O)Nc2cccc(NC(=O)CN3CCCCC3)c2)cc1,x,u,u,u,-8%,u,2.8*,
SMILES,L3MBTL1 block,HP1b chromo inh,JMJD2A Tudor inh,BAZ2B inh,Sfp PPTase inh,G9a inh-1,G9a inh-2,others
COc1ccc(N2CCN(c3nc4ccccc4nc3NS(=O)(=O)c3ccccc3)CC2)cc1,x,u,50µM*,50µM*,11%,u,7.9*,
COC(=O)c1c(-c2cccs2)csc1NC(=O)COc1ccc(C(C)C)cc1,x,u,-24%,-11%,x,2.2µM*,8.1*,
C[C@H](CCC(=O)O)C1CC[C@H]2C3CC[C@@H]4C[C@H](O)CC[C@]4(C)C3C[C@H](O)[C@]12C (some centres not stated),x,x,x,x,23%,30%[59 µM],x,
Cc1ccc(NC(=O)c2cccc3c(=O)c4c([nH]c23)CCCC4)c(C)c1,x,16%,-17%,-1%,x,u,x,
CC(C)CCNC(=O)c1cc(-c2ccco2)nc2ccccc12,x,15%,-10%,-6%,-4%,31%[12.7 µM],x,
CN(C)c1ccc(CNc2ccc3c(c2)ncn3C)cc1,x,20µM*,18µM*,18µM*,-1%,u,10*,
Cc1ccc(CN(C(=O)Cn2nnc3ccccc32)C(C(=O)NCc2ccco2)c2ccc(C)o2)cc1 (configuration not stated),9%,33%,-10%,-4%,19%,-4%[59 µM],x,
COc1cccc(NC(=O)C2CC(=O)n3cnnc3S2)c1 (configuration not stated),4%,-75%,18µM*,u,45µM*,0.63µM*,0.18*,
COc1ccc(OC)c(-c2csc(NC(=O)COC(=O)C3CCC3)n2)c1,-7%,12%,-34%,-37%,x,u,10*,
O=C(NCc1ccccc1CN1CCCCC1)c1ccc(Cl)cc1N1CCCC1=O,2%,34%,u,3%,x,1µM*,7.9*,
CCCCN1C(=O)c2ccc(C(=O)NCc3ccco3)cc2C1=O,x,42%,-16%,-26%,-4%,u,x,
Oc1ccc(NCc2ccccc2OCc2ccccc2F)cc1,u,u,56µM*,45µM*,u,3.2µM*,x,JMJD2E inh=20µM*;FDH inh=u
Cc1ccc(F)cc1NC(=O)Cn1c(=O)nc(-c2ccccc2F)c2cc(Cl)ccc21,x,46%,1%,-12%,x,-14%[12.7 µM],x,
COc1cc2c(NC3CCN(C)CC3)nc(N3CCCN(C)CC3)nc2cc1OCCCCCN,x,x,x,x,x,x,x,RGS4 inh=u
N#Cc1ccc(C(=O)Nc2cc(S(=O)(=O)N3CCOCC3)ccc2N2CCCC2)cc1,-9%,36%,-20%,x,x,x,x,
COc1cc(NC(=O)c2ccccc2-c2ccccc2)cc(OC)c1OC,7%,x,x,0%,4%,x,x,
